# Pol eta inh: qHTS for Inhibitors of Polymerase Eta; DNA polymerase eta (Homo sapiens), Q9Y253; recombinant Pol eta, fluorescent DNA replication assay; Potency, µM (series often up to 114 µM), for inactives: at the highest dose activity change, negative = inhibition, usual class: inhibitors; 1.2% of 390,000 active; AID 588591, 2011; further: on the % scale 0 is the no-effect control and ±100 the full control effect
#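 Fluorescent replication assay: 50 nM final substrate added after a 15 min room-temperature compound preincubation with 10 nM enzyme. Signal taken at 0 min and again at 10 min.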
# POLK inh: qHTS for Inhibitors of Polymerase Kappa; DNA polymerase kappa (Homo sapiens), Q9UBT6; purified Pol kappa, fluorescent DNA synthesis assay, 10 min; Potency, µM (series often up to 107 µM), for the others: at the highest dose activity, negative = inhibition, hits mostly inhibitors; 0.53% of 400,000 active; AID 588579, 2011; further: on the % scale 0 is the no-effect control and ±100 the full control effect
#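 Activity was followed as the change in fluorescence between reads at 0 and 10 min after starting the reaction with 50 nM substrate. Beforehand, 10 nM polymerase had been preincubated with compound for 15 min at room temperature.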
# POLI inh: qHTS for Inhibitors of Polymerase Iota. DNA polymerase iota (Homo sapiens), Q9UNA4. Pol iota fluorescent replication assay, 10 min. Potency, µM (titrated, usually from 115 µM), for the others: at the top dose activity, negative = inhibition, usual class: inhibitors. 1% of 390,000 active. AID 588590, 2011
# Target sequence (Q9UNA4 whole entry, looked up): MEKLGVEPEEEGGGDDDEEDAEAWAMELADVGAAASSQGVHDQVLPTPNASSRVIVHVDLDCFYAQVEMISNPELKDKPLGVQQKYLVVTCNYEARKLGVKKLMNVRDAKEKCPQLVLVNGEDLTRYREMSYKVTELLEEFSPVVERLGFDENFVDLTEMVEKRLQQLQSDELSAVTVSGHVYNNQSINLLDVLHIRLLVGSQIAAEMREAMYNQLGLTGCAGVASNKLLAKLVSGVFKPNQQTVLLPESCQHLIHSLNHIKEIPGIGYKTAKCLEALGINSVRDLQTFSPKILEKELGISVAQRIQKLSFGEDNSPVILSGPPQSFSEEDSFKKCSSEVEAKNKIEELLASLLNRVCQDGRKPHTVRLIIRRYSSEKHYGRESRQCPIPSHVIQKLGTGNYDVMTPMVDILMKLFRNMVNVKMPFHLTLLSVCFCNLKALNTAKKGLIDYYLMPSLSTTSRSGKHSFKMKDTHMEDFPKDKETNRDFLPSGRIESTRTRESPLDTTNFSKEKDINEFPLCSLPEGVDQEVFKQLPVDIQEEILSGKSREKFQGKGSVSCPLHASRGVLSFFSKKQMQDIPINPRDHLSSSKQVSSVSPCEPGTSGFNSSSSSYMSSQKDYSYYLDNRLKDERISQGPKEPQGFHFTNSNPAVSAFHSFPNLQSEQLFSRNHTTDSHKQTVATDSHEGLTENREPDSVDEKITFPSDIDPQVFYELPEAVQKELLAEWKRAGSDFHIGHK
#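 Fluorescent replication assay read twice, at 0 min and 10 min after adding 50 nM (final) substrate. Enzyme (10 nM) and compounds were first incubated 15 min at room temperature; enzyme-free buffer wells were negative controls.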
# Pol beta inh: qHTS Assay for Inhibitors of DNA Polymerase Beta; Pol beta primer extension/strand displacement, fluorescence kinetic; Potency, µM (titrated, usually from 114 µM), without a hit: at the top dose activity change, negative = inhibition, hits mostly inhibitors; 1.3% of 340,000 active; AID 485314, 2010; further: on the % scale 0 is the no-effect control and ±100 the full control effect
#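 Curves were derived by four-parameter Hill fits of normalized qHTS data. The kinetic fluorescent primer-extension read was taken at 0 and 10 min after 50 nM substrate, following a 15 min room-temperature preincubation of 10 nM enzyme with compounds.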
# TDP1 block: qHTS Assay for Inhibitors of Tyrosyl-DNA Phosphodiesterase (TDP1). 0.28% of 350,000 active. recombinant TDP1, AlphaScreen DNA substrate cleavage. Tyrosyl-DNA phosphodiesterase 1 (Homo sapiens), Q9NUW8. Potency, µM (top dose mostly 130 µM), without a hit: at the highest dose activity change, negative = inhibition, hits mostly inhibitors; further: on the % scale 0 is the no-effect control and ±100 the full control effect; nearly all actives have a fitted effect of over 40% in size
#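 Signal: AlphaScreen proximity between streptavidin donor and anti-FITC acceptor beads on intact substrate. Reaction: Tdp1 1 nM, substrate 15 nM final, 5 min RT after 15 min compound preincubation.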
# * = called active by the depositor; ? = inconclusive; · = no result given; ! = not confirmed by another sample; [ ] = remark or other dose. This is a sample that favours compounds with a hit; in the whole collection about 2.4% have one here. The call rests on the fitted dose curve; in most records, active means well fitted curve in the direction sought with a large enough effect; inconclusive means small, poorly fitted or top-dose-only effect, or another doubt; inactive means no such curve, though single readings can be large; an effect the other way counts as inactive or inconclusive. Potency means the concentration at half of the fitted maximal effect.
SMILES,Pol eta inh,POLK inh,POLI inh,Pol beta inh,TDP1 block
COc1ccc(/C=N/NC(=O)c2nn(-c3ccc(Cl)cc3)c(=O)c3c(N)scc23)cc1,-10.5%,-35.9%,?,6.9%,-1.9%
Cc1cc2nccc(/C=C/c3ccc(N(C)C)cc3)c2cc1C,·,-16.2%,?,·,·
Nc1c(C(=O)Nc2ccc(S(=O)(=O)N3CCCC3)cc2)sc2nc3cc4c(cc3cc12)CCC4,-18.2%,-4.1%,137.5%,-10.4%,1.1%
CCOC(=O)c1c(-c2ccc(C)o2)csc1NC(=O)CSc1nncs1,-16.9%,-12.6%,?,-3.5%,8.2%
O=C(N/N=C\c1ccc(-c2ccccc2[N+](=O)[O-])o1)C1COc2ccccc2O1 (centres undefined),?,-6.1%,30.1%,6.2%,7.9%
O=C(CNC(=O)c1ccccc1O)N/N=C/c1cc(Br)ccc1OC(=O)/C=C/c1ccco1,?,?,?,-4.0%,8.6%
CCCCn1c(/C=C/c2ccco2)nc2ccccc21,?,-9.8%,?,8.91µM*,0.0%
C/C=C(/C)C(=O)Nc1cccc(C2=NOC3(C2)C[C@@H](C(N)=O)N(C(=O)[C@H]2CCC(=O)N2)C3)c1 (some centres undefined),-13.6%,-8.3%,-12.0%,?,4.7%
O=[N+]([O-])c1c(NCCCO)cc(Sc2ccc(Cl)cc2)c2nonc12,-6.6%,-14.8%,25.5%,25.2%,-2.3%
COc1cc(/C=N/n2c(=S)[nH]nc(C)c2=O)cc([N+](=O)[O-])c1O,-13.8%,-6.6%,4.7%,-11.5%,-4.9%
Cc1cc2c(cc1S(=O)(=O)Nc1cccc(C(F)(F)F)c1)OCCN2C,-19.4%,-2.5%,7.4%,-6.0%,3.9%
Cc1cccc(-c2nn(C(=S)Nc3ccccc3)cc2-c2ccnc3ccccc23)n1,·,13.6%[60.1 µM],·,·,10.2%
O=C(N/N=C/c1ccco1)C1CC1c1ccccc1 (centres undefined),?,?,31.6µM*,15.8µM*,?
CO/N=C(/C(=O)NC1C(=O)N2C(C(=O)O)=C(COC(N)=O)CSC12)c1ccco1 (centres undefined),·,35.5µM*,·,·,22.4µM*
CCOC(=O)C1=C(C)NC(=S)NC1c1ccco1 (centres undefined),?,?,22.4µM*,0.5%,0.0%
O=C(O)c1ccc(N2C(=O)c3cccc4cccc(c34)C2=O)cc1,-16.3%,-3.9%,73.8%,-1.4%,0.3%
CCN(CC)c1ccc(CN(C(=O)Cc2coc3ccc(C)cc23)C2CCS(=O)(=O)C2)cc1 (centres undefined),-23.1%,7.2%,?,-13.1%,7.4%
NC(=S)n1[nH]c(-c2ccc([N+](=O)[O-])cc2)c(N=Nc2cccc(Cl)c2)c1=O,39.8µM*,?,20µM*,?,7.5%
COc1cc(/C=C2\SC(=O)NC2=O)ccc1Oc1ccc([N+](=O)[O-])cn1,-9.1%,-8.0%,40.8%,0.0%,1.4%
CSc1cccc(NC(=O)N2CCN(S(=O)(=O)c3ccc4c(ccn4C)c3)CC2)c1,-7.9%,-0.7%[60.1 µM],-0.5%,-10.1%,7.7%
Cc1ccc(C)n1C(CC(=O)O)c1ccc(C#N)cc1 (centres undefined),22.4µM*,79.4µM*,50.1µM*,-1.7%,-8.1%
O=C(COC(=O)c1ccc(NS(=O)(=O)c2cccs2)cc1)Nc1nc2c(F)c(F)c(F)cc2s1,20µM*,?,39.8µM*,28.2µM*,4.9%
COc1cccc(-c2nc(S(=O)(=O)c3ccccc3)c(NCc3ccccc3)o2)c1,·,8.1%,8.6%,0.0%,·
Cc1ccc(-n2c(Cc3cccn3C)nnc2SCC(=O)NCc2ccc3c(c2)OCO3)cc1,-6.5%,-36.2%,?,8.91µM*,9.1%
CC(C)C(=O)N1CCN(CCN2C(=O)c3cccc4cccc(c34)C2=O)CC1,-21.5%,3.9%[60.1 µM],13.0%,89.1µM*,·
SMILES,Pol eta inh,POLK inh,POLI inh,Pol beta inh,TDP1 block
Cc1ccc(Cl)cc1N1CCN(C(=O)COc2cc(=O)n(C)c3ccccc23)CC1,-19.1%,2.8%,42.6%,21.6%,5.8%
Cc1ccc(C(=O)Nc2cccc(C(F)(F)F)c2)cc1NC(=O)c1nccn1C,11.6%,-19.9%,?,39.8µM*,0.0%
COc1cc(/C=C2\SC(=S)N(CC(=O)O)C2=O)ccc1OS(=O)(=O)c1ccc(C)cc1,?,-18.5%,14.1µM*,·,-2.4%
CCOc1ccc(NC(=O)CC2Nc3cccc4cccc(c34)NC2=O)cc1 (centres undefined),4.0%,?,5.01µM*,31.3%,2.1%
CC(C)(C)n1ncc2c(=O)n(Cc3cccc(C(F)(F)F)c3)cnc21,·,-15.3%,-20.3%,·,·
CCOc1ccc(N(CC)S(=O)(=O)N2CCCC(C(=O)NCc3ccccc3Cl)C2)cc1 (centres undefined),-6.2%,-14.3%,17.1%,14.3%,0.0%
O=C(COC(=O)c1ccc(Br)o1)NCc1ccc(F)cc1,-2.9%,-4.7%,-16.1%,·,0.3%
COc1ccc(OCC(=O)Nc2nc3ccc(NC(C)=O)cc3s2)cc1,?,7.9%,7.7%,22.4µM*,·
NS(=O)(=O)c1ccc(NS(=O)(=O)c2ccc(NC(=O)c3ccc(-c4ccccc4)cc3)cc2)cc1,?,?,56.2µM*,?,1.0%
O=C(Nc1ccc(F)cc1F)c1noc2c1CCC2,20µM*,-33.1%,17.8µM*,22.4µM*,·
O=S(=O)(c1ccccc1)c1nnn2c1nc(Nc1ccccc1)c1cc(Cl)ccc12,-13.7%,-0.4%,-1.7%,23.2%,2.0%
COCCN(CC(=O)Nc1cccc(C)c1C)C(=O)c1cc2c(s1)CCC2,?,?,89.1µM*,·,22.4µM*
Cc1cc2c(s1)c1cnn(Cc3ccc(F)cc3)c(=O)c1n2C,·,·,·,·,50.1µM*
CCCCCCCCCC[n+]1ccc(/C=C/c2c[nH]c3ccccc23)cc1,·,-6.6%,4.3%,·,·
O=C(COc1ccccc1/C=C1\SC(=O)NC1=O)Nc1ccc(F)cc1,70.8µM*,-7.0%,52.0%,?,-12.9%
CN(C)c1ccc(/C=C/c2cc3ccccc3cn2)cc1,·,?,-19.4%,·,·
CCn1c(=NC(=O)c2cccc(N3C(=O)CCC3=O)c2)sc2c(C)ccc(OC)c21,-4.7%,-7.0%,6.1%,33.8%,0.0%
CCCCC1=CC2=C(c3ccco3)C(=O)C(C)(OC(=O)c3ccc(OC)cc3)C(=O)C2=CN1Cc1ccccc1 (centres undefined),50.1µM*,-3.0%,?,44.7µM*,6.5%[12.3 µM]
